Source: PubChem BioAssay (NCI)
About 83,000 compounds went through this panel and 20% of them were active in at least one assay; those are over-represented in the sample as a whole.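 Method: cells in 96-well plates; compound added at one concentration; 48 h incubation; percent growth measured; values under 10 scored active.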 Values without a mark were called inactive. Activity calls are given as the source filed them.

How the values were obtained:
Assay in all cases: NCI-60 one-dose screen, 48 h (100 = growth as untreated, 0 = no growth, -100 = all killed)
[1] = test system: HCT-15 colon; conditions: 10 µM unless noted
[2] = test system: HT29 colon; conditions: 10 µM unless noted
[3] = test system: SNB-75 CNS; conditions: 10 µM unless noted
[4] = test system: SNB-19 CNS; conditions: 10 µM unless noted
[5] = test system: U251 CNS; conditions: 10 µM unless noted
[6] = test system: PC-3 prostate; conditions: 10 µM unless noted
[7] = test system: SK-MEL-5 melanoma; conditions: 10 µM unless noted
[8] = test system: UACC-62 melanoma; conditions: 10 µM unless noted
[9] = test system: LOX IMVI melanoma; conditions: 10 µM unless noted
[10] = test system: SK-MEL-28 melanoma; conditions: 10 µM unless noted
[11] = test system: EKVX NSCLC; conditions: 10 µM unless noted
[12] = test system: SN12C renal; conditions: 10 µM unless noted
[13] = test system: UO-31 renal; conditions: 10 µM unless noted
[14] = test system: TK-10 renal; conditions: 10 µM unless noted
[15] = test system: ACHN renal; conditions: 10 µM unless noted
[16] = test system: CAKI-1 renal; conditions: 10 µM unless noted
[17] = test system: HL-60(TB) leukemia; conditions: 10 µM unless noted
[18] = test system: CCRF-CEM leukemia; conditions: 10 µM unless noted
[19] = test system: SK-MEL-2 melanoma; conditions: 10 µM unless noted
[20] = test system: A498 renal; conditions: 10 µM

Row | SMILES | growth [1] | growth [2] | growth [3] | growth [4] | growth [5] | growth [6] | growth [7] | growth [8] | growth [9] | growth [10] | growth [11] | growth [12] | growth [13] | growth [14] | growth [15] | growth [16] | growth [17] | growth [18] | growth [19] | growth [20]
1 | C=C1C(=O)O[C@H]2[C@H]1CC/C(COC(=O)C(=O)c1cn(Cc3ccccc3)c3ccccc13)=C\CC[C@@]1(C)O[C@@H]21 | -45.6% (active) | -40.2% (active) | -75.2% (active) | 3.39% (active) | -88.7% (active) | -57.9% (active) | -96.6% (active) | -87.4% (active) | -93.3% (active) | -47.1% (active) | -40.7% (active) | -70.3% (active) | -91.3% (active) | -62.2% (active) | -61.5% (active) | -34.6% (active) | -26.6% (active) | -30.6% (active) |  | 
2 | O=c1[nH]cc(N(CCCl)CCCl)c(=O)[nH]1 | 75.6% | 63.4% | 62.9% | 65.1% | 64.7% | 49.5% | 82% | 64% | 46% |  | 101% | 59.3% | 42.9% | 86.8% | 15.5% | 12.8% | -9.89% (active) | 31% | 102% | 
3 | ClCCN(CCCl)c1ccc(/C=N/Nc2ncnc3nc[nH]c23)cc1 | 95% | 77.5% | 72.7% | 82% | 67.6% | 232% | 75% | 74% | 65.8% | 117% | 85.1% | 67.2% | 54.2% | 113% |  | 64% | 92% | 42.4% |  | 98.4%
4 | COC(=O)N[C@H]1CCc2c(Br)c(OC)c(OC)c(OC)c2-c2ccc(SC)c(=O)cc21 | 7.69% (active) | 12% | 29.1% | 28.2% | 21.4% | 21.7% | -44.6% (active) | 38.6% |  | 66.9% | 46% | 25.1% | 18.2% | 41.6% | 26.7% | 13.7% | -43.7% (active) | 3.65% (active) | 29.4% | 
5 | CCCCCCCCCCCCCCCCCC1OC[C@H](COC(=O)O[C@@H](C(=O)O[C@H]2C[C@@]3(O)[C@@H](OC(=O)c4ccccc4)[C@@H]4[C@]5(OC(C)=O)CO[C@@H]5C[C@H](O)[C@@]4(C)C(=O)[C@H](OC(C)=O)C(=C2C)C3(C)C)[C@@H](NC(=O)c2ccccc2)c2ccccc2)O1 (stereo partly drawn) | 96.8% | 15.7% | 59.1% | 49.6% | 46.6% | 45.2% | 75.6% | 46.8% |  | 55.9% | 93.7% | 56.8% | 98.1% | 99.8% | 96.2% | 81% | 23.3% | 44.8% | 75% | 
6 | O=C1CC2(CC3(Cl)C(Cl)=C(Cl)C2(Cl)C3(Cl)Cl)C(=O)O1 (stereo not drawn) | 113% | 113% | 89.4% | 106% | 107% | 93.6% | 102% | 112% |  | 112% | 95.7% | 107% | 63.5% | 98.7% | 105% | 97.9% | 97.1% | 114% | 121% | 98.9%
7 | CC(=O)O[C@H]1C(=O)[C@@]2(C)[C@H]([C@H](OC(=O)c3ccccc3)[C@]3(O)C[C@H](OC(=O)[C@H](OC(=O)OCC4COC(C)(C)O4)[C@@H](NC(=O)c4ccccc4)c4ccccc4)C(C)=C1C3(C)C)[C@]1(OC(C)=O)CO[C@@H]1C[C@@H]2O (stereo partly drawn) | 29.2% | 9.74% (active) | 41.9% | 36.6% | 34.4% | 38.7% | 44.1% | 34.4% |  | 43.8% | 70.8% | 51.7% | 71.3% | 79.6% | 66.5% | 37.5% | 12.8% | 31.3% | 54.2% | 47.1%
8 | CC(C)[C@]12O[C@H]1[C@@H]1O[C@]13[C@]1(O[C@H]1C[C@H]1c4c(C(=O)c5ccccc5)oc(OC(=O)c5ccccc5)c4CC[C@@]13C)[C@@H]2O | 5.32% (active) | 8.55% (active) | -30.5% (active) | 13.8% | 12.1% | -0.741% (active) | -51.9% (active) | -28.7% (active) | 9.13% (active) | -69.5% (active) | -17.2% (active) | 23.7% | 7.34% (active) | 44% | 10.6% |  | -46% (active) | -32.5% (active) |  | -49.4% (active)
9 | N#CC1(c2ccccc2)CCN(Cc2ccccc2)CC1 | 94.1% | 101% | 121% | 114% | 107% | 84.2% | 102% | 110% |  | 122% | 96.2% | 114% | 108% | 88.4% | 98% | 94.7% | 102% | 86.3% | 99.6% | 64.8%
10 | O=C1C2C(C(=O)[N]1[Hg][c]1ccccc1)C1(Cl)C(Cl)=C(Cl)C2(Cl)C1(Cl)Cl (stereo not drawn) | -89.1% (active) | -45% (active) | -64.1% (active) | 25.9% | -65.9% (active) | -57.4% (active) | -16.6% (active) | -3.49% (active) |  | -88.9% (active) | -7.36% (active) | -71.7% (active) | -77.1% (active) | -95.9% (active) | -98.5% (active) | -87.5% (active) | -18.4% (active) | -23.8% (active) | 50.8% | 32.8%
11 | COc1ccc(/C=C\c2cc(OC)c(OC)c(OC)c2)cc1OCC(=O)Nc1nc2ccc(F)cc2s1 | 45% | 39.9% | 15.6% | 72.6% | 21.2% | 40.4% | -0.28% (active) | 32.4% |  | 69.5% | 57.7% | 42.4% | 0.455% (active) | 17.5% | 25% | 16.9% | 33.7% | 40.4% | 68.8% | 29.5%
